Only some compounds are listed: those with a hit (about 19% of all), similar ones and a draw of the others.
MCF10A rereplic – inducers of DNA re-replication in MCF 10A breast cells | Potency, µM (top dose mostly 46.1 µM), for the others: top-dose activity, positive = re-replication, actives largely listed as activators | 2.9% of 350,000 active | MCF 10A DNA re-replication, Hoechst nuclear intensity, 48 h; further: potency means the concentration at half of the fitted maximal effect; % of control where 0% means no effect; nearly all actives have a fitted effect of over 50% in size
IL-1B inflam inh – blocks inflammasome-driven IL-1 beta release | AID 743279 | 4.7% of 360,000 active | THP-1 LPS/ATP IL-1B secretion, AlphaLISA, 16 h; hits give low values | activity change, % at 57.5 µM; in the data active means activity change below about -50%; inconclusive means mostly about -30% to -49%; further: on the % scale 0 is the no-effect control and ±100 the full control effect
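Secreted IL-1B measured by AlphaLISA bead assay after 16 h compound exposure of THP-1 cells; compounds (final up to 57.5 uM) added 1 h before LPS (250 ng/mL) and ATP (1.25 mM) stimulation; lower signal means less secretion.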
TDP1 cell noCPT – qHTS for Inhibitors of human tyrosyl-DNA phosphodiesterase 1 (TDP1): qHTS in cells in absence of CPT | DT40 Tdp1-/- hTDP1 cells, no CPT, ATP luminescence, 48 h | Potency, µM (highest dose often 46.2 µM), inactives show at the top dose activity change, negative = growth inhibition, most hits filed as inhibitors | 15% of 420,000 active | AID 686978, 2013; further: potency means the concentration at half of the fitted maximal effect; on the % scale 0 is the no-effect control and ±100 the full control effect; nearly all actives have a fitted effect of over 55% in size
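Chicken DT40 Tdp1-/- cells complemented with human TDP1, screened without camptothecin (DMSO vehicle only), 400 cells/well. Compounds pin-transferred, cells incubated at 37 °C for at least 48 hr. Growth read as ATP-dependent luminescence (CellTiter-Glo, 30 min at RT).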
SW480 rerep – inducers of DNA re-replication in SW480 colon cancer cells; SW480 DNA re-replication, Hoechst DNA content imaging, 48 h; Potency, µM (doses to about 46.1 µM), for inactives: top-dose re-replication activation, actives largely listed as activators; 1.8% of 340,000 active; AID 624297; further: potency means the concentration at half of the fitted maximal effect; % of control where 0% means no effect; nearly all actives have a fitted effect of over 55% in size
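Readout is total intensity of Hoechst-stained nuclei, excited at 405 nm and collected at 500-530 nm. Compound treatment lasted 48 hr at 37 C in 5% CO2 before staining.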
BCR signal inh – chronic active BCR signaling inhibition; 0.05% of 340,000 active; ABC-DLBCL IkBa-CBG/CBR reporter, luminescence ratio, 4 h; Potency, µM (highest dose often 46.1 µM), inactives show at the highest dose activity change, negative = inhibition, usual class: inhibitors; active means well fitted inhibition curve with a large enough effect in the signal ratio, with a control signal flat, not every such curve was filed as active; inconclusive means small, poorly fitted or top-dose-only effect, or effect the other way, or a change in a side signal; the % refers to the signal ratio;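 further: potency means the concentration at half of the fitted maximal effect; plate controls were basal doxycycline-induced cells for no effect and cells given 10 µM MG132 for full effect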
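Cell line TMD8 (human ABC DLBCL), stably expressing tet-inducible CBG68-IkBa fusion and CBR; IMDM/0.5% FBS; cpd up to 46 uM; dox induction, 4 h, 37C/5% CO2; dual luminescence; green/red ratio; MG132 control.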
DT40 TDP1 CPT – growth inhibition of DT40 Tdp1-/-;hTDP1 cells with camptothecin (screen for TDP1 inhibitors) | chicken DT40 Tdp1-/-;hTDP1 cells + 20 nM CPT, ATP luminescence, 48 h | Potency, µM (top dose mostly 46.2 µM), for inactives: at the highest dose activity change, negative = growth inhibition, actives largely listed as inhibitors | 12% of 420,000 active | AID 686979; further: potency means the concentration at half of the fitted maximal effect; on the % scale 0 is the no-effect control and ±100 the full control effect; nearly all actives have a fitted effect of over 55% in size
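Cell growth measured by CellTiter-Glo luminescence after a minimum 48 h, 37 C compound exposure with 20 nM CPT in Tdp1-knockout DT40 cells stably expressing hTDP1, seeded 400/well; qHTS titration format.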
Active calls of the source: *; ? = inconclusive; · = no result shown. Unless noted, the call rests on the fitted dose curve; in most records, active means well fitted curve in the direction sought with a large enough effect; inconclusive means small, poorly fitted or top-dose-only effect, or another doubt; inactive means no such curve, though single readings can be large; an effect the other way counts as inactive or inconclusive.

SMILES	MCF10A rereplic	IL-1B inflam inh	TDP1 cell noCPT	SW480 rerep	BCR signal inh	DT40 TDP1 CPT
C/C(Cl)=C/Cn1c(NCCN(C)C)nc2c1c(=O)n(C)c(=O)n2C	-1%	-28	-4%	-5%	9%	-1%
CC(C)C[C@H](NC(=O)OC(C)(C)C)C(=O)N[C@@H](CO)[C@H](O)[C@@H]1C[C@@H]1C(=O)NC1CCCCC1	?	-1	-6%	9%	-1%	-13%
Cc1ccc(C)c(N(CC(=O)N2CCCC2)S(C)(=O)=O)c1	3%	-6	4%	?	-11%	4%
CC(=O)N1CCc2cc(NC(=O)C3(C)CCN3Cc3ccccc3Cl)ccc21 (stereo not drawn)	·	-22	?	·	·	-20%
Cc1ccc(-c2nc3c(cnn3-c3ccccc3)c(=O)n2-c2cccc(Cl)c2)cc1	·	·	13µM*	·	·	23µM*
COC(CNC(=O)c1ccc2c(c1)ncn2C1CCCCCC1)OC	-1%	14	2%	-22%	-3%	0%
Cc1cc(CNC(=O)COc2cc(F)ccc2[N+](=O)[O-])c2ccccc2n1	-29%	-18	12µM*	?	4%	12µM*
CN(NC(=O)c1ccc(Cl)cc1)c1nc(-c2ccccc2)nnc1C(F)(F)F	?	5	15µM*	-2%	0%	21µM*
CCN(CC)c1ccc(NC(=O)/C=C/c2cc(Br)ccc2OC)cc1	-3%	-29	?	?	-2%	?
N#CC1=C(S)N(c2ccccc2)C(c2cccs2)NC1=O (stereo not drawn)	-6%	10	?	-6%	?	?
COc1ccc(CN2COc3ccc4c(-c5ccc(OC)cc5)cc(=O)oc4c3C2)cc1	·	·	21µM*	·	·	9.2µM*
COc1cc2c(cc1OC)/C(=C/C(=O)c1ccc(OC)c([N+](=O)[O-])c1)NCC2	-2%	?	18µM*	2%	?	?
CCCNC(=O)c1cc(-c2ccco2)on1	-2%	-57*	9.2µM*	13%	?	9.2µM*
COc1ccccc1-c1cc(C(F)(F)F)nc(S(=O)(=O)CCCC(=O)Nc2ccccc2F)n1	·	·	2.6µM*	·	·	2.6µM*
COc1cccc(NC(=O)c2oc3ccccc3c2NC(=O)c2ccc3c(c2)OCO3)c1	-9%	·	?	-2%	?	14µM*
Cc1ccc2cc(CCNC(=O)c3ccc(S(=O)(=O)N4CCOCC4)cc3)c(=O)[nH]c2c1	1%	?	-28%	0%	7%	?
O=c1[nH]c2c(cnn2-c2ccc(Cl)cc2)c(=O)n1-c1cccc(Cl)c1	10%	11	29µM*	-3%	?	?
CCC(=Cc1ccc(CC)cn1)CC	-1%	11	-25%	0%	?	0%
O=C(NCc1cccnc1)c1cc(C2CCCCN2C(=O)CCCc2ccccc2)on1 (stereo not drawn)	·	28	?	·	·	29µM*
Clc1ccc(Cn2c(-c3cccnc3Cl)nc3ccccc32)c(Cl)c1	16µM*	13	?	4%	?	?
COc1ccc(-c2c(C#N)c(C)nc3c2C(=O)c2ccccc2-3)cc1	1%	0	-17%	-6%	0%	-17%
Cc1cccc(OCCSc2nc3ccccc3n2CC(=O)N2CCOCC2)c1	·	·	-12%	·	·	-12%
COc1ccccc1CNC(=O)COC(=O)c1cccc(S(=O)(=O)N2CCOCC2)c1	-12%	3	-3%	?	?	-23%
Cc1noc(/C=C/c2cccnc2)c1[N+](=O)[O-]	?	-94*	13µM*	?	?	21µM*
O=C(Nc1cc(Cl)cc(Cl)c1)c1coc(=O)c(Br)c1	?	·	12µM*	?	?	1.6µM*
SMILES	MCF10A rereplic	IL-1B inflam inh	TDP1 cell noCPT	SW480 rerep	BCR signal inh	DT40 TDP1 CPT
CC[C@@]1(C(=O)OC)N[C@H](CN(C)C(=O)Nc2ccc(F)cc2)[C@@H]2C(=O)N(Cc3ccccc3)C(=O)[C@@H]21	1%	-5	-23%	3%	0%	-27%
COCc1cccc(-c2csc(C(O)c3cccc(OC)c3)n2)c1 (stereo not drawn)	·	-18	?	·	·	18µM*
CC(=O)Nc1ccc(OS(=O)(=O)c2c(C)cc(C)cc2C)cc1	-1%	13	?	19%	2%	?
CC(C)CN1CCC(=O)N(CCN=[N+]=[N-])CC1	-2%	14	1%	1%	?	?
COCCn1c(C)cc(C(=O)CSc2nc(C)cc(C)c2C#N)c1C	-3%	-52*	18µM*	1%	?	21µM*
CSc1nc(NCc2ccco2)c2ccccc2n1	1%	-13	?	-33%	7%	?
COc1cc(NC(=O)c2cccc(S(=O)(=O)N3CCCCC3)c2)cc(OC)c1OC	8%	-2	?	1%	-15%	23µM*
Cc1ccc(C(=O)Nn2cnnc2)cc1Cl	13%	6	-12%	-1%	4%	-7%
c1cc(Nc2ncnc3sccc23)cc(-c2nnc3n2CCCCC3)c1	-2%	4	?	0%	?	21µM*
CC1c2[nH]c3ccccc3c2CCN1C(=O)Nc1ccccc1 (stereo not drawn)	10%	-12	23µM*	?	?	23µM*
COc1cc(CCC(=O)Nc2cccc(C(F)(F)F)c2)cc(OC)c1OC	?	1	13µM*	4%	2%	?
Cc1c(CNCCCc2ccccc2)c(C(=O)O)c(C)n1Cc1cccc(Cl)c1	·	·	21µM*	·	·	?
CC(C)(C)NC[C@@H](O)COc1nsnc1N1CCOCC1	·	·	3%	·	·	0%
COc1ccc(CC(N)c2csc(Nc3ccc(C(C)=O)cc3)n2)cc1 (stereo not drawn)	·	-14	21µM*	·	·	26µM*
CCOC(=O)CSc1nc(C2CC2)nc2ccccc12	2%	4	-10%	-7%	?	-24%
CNc1cc(C(F)(F)F)nc(-c2ccccn2)n1	-1%	6	?	-18%	0%	?
COc1ccc(CC(N)c2csc(NC(=O)NCc3ccccc3)n2)cc1 (stereo not drawn)	·	-15	?	·	·	21µM*
CCSc1nc2nccnc2c(=O)[nH]1	-1%	23	-18%	-3%	·	-19%
CC1CCCN(Cc2c(O)ccc3c2O/C(=C\c2ccco2)C3=O)C1 (stereo not drawn)	5%	-2	26µM*	1%	-3%	15µM*

Bioassay records as filed in PubChem.
